# Screening data: PubChem, National Center for Advancing Translational Sciences (NCATS)
# GPT2 inh = Primary qHTS assay for inhibitors of Glutamate pyruvate transaminase 2 (GPT2); 0.25% of 100,000 active; Alanine aminotransferase 2 (Homo sapiens), Q8TD30; AID 1671188, 2021; Recombinant GPT2, coupled pyruvate oxidase/HRP Amplex Red fluorescence; Potency, µM (top dose mostly 57.7 µM), for inactives: at the highest dose activity change, negative = inhibition, actives largely listed as inhibitors; also: potency is read from the fitted curve at half-maximal effect; % is scaled to controls: 0 for no effect and ±100 for the full control effect; nearly all actives have a fitted effect of over 60% in size
# Target sequence (Q8TD30 whole entry, looked up): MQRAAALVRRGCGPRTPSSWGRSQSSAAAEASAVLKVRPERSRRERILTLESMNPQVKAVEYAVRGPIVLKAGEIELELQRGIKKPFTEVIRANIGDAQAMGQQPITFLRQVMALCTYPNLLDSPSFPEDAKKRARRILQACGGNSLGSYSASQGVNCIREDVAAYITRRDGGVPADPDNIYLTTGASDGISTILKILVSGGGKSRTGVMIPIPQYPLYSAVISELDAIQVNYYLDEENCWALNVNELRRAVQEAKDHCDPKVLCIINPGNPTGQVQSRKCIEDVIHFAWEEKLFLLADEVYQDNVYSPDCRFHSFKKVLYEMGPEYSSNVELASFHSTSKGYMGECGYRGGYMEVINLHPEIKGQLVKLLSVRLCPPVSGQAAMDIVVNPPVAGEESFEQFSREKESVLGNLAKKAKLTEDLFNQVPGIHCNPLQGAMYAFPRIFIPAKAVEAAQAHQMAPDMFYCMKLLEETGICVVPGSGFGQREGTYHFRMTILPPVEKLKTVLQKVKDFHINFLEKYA
#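 Inhibition is scored from Amplex Red fluorescence generated when pyruvate oxidase and HRP act on pyruvate released by GPT2. Reactions contain 10ng/uL enzyme, 250uM a-KG and 2mM L-alanine and run 30 min at room temperature.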
# SNCA viab count = GF-AFC viability counterscreen for inhibitors of alpha-synuclein gene (SNCA) expression; HEK-293-SNCA-luc viability, GF-AFC fluorescence, 24 h; Potency, µM (doses to about 57.1 µM), for the others: at the highest dose activity change, negative = cytotoxicity, hits mostly cytotoxic; 0.12% of 150,000 active; AID 1671193, 2021;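 also: potency is read from the fitted curve at half-maximal effect; 0% = DMSO-treated cells and -100% = medium-only wells without cells; nearly all actives have a fitted effect of over 30% in size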
#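 Cytotoxicity counterscreen: after 24 h compound treatment of genome-edited SNCA-luciferase HEK-293 cells, live-cell protease substrate GF-AFC read by fluorescence after 30 min; activity scaled between DMSO (0%) and medium-only (-100%), curves Hill-fitted.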
# SNCA expr inh = Primary qHTS assay for inhibitors of alpha-synuclein gene (SNCA) expression; HEK-293 SNCA-luciferase knock-in, luminescence, 24 h; Potency, µM (highest dose often 57.2 µM), inactives show at the top dose activity change, negative = inhibition, usual class: inhibitors; 0.17% of 140,000 active; AID 1671194, 2021;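 also: potency is read from the fitted curve at half-maximal effect; plate controls were DMSO cells for no effect and cell-free wells for full effect; nearly all actives have a fitted effect of over 45% in size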
# GPT2 conf = Confirmatory qHTS assay for inhibitors of Glutamate pyruvate transaminase 2 (GPT2). AID 1671187, 2021. 90% of 95 active. shares compounds with GPT2 inh. GPT2 enzyme, coupled Amplex Red pyruvate fluorescence. Potency, µM, actives largely listed as inhibitors
# * = called active by the depositor; i = inactive; ? = inconclusive; nt = no result shown; [ ] = remark or other dose. Most compounds without a hit are left out; they make up all but 0.32% or so of the library. Calls follow the shape of the dose curve; as a rule, active = well fitted curve in the direction sought with a large enough effect; inconclusive = small, poorly fitted or top-dose-only effect, or another doubt; inactive = no such curve, though single readings can be large; an effect the other way counts as inactive or inconclusive.
SMILES,GPT2 inh,SNCA viab count,SNCA expr inh,GPT2 conf
CC(C)NC(=O)c1nc(-c2ccc(Cl)cc2Cl)c2ccccn12,i,6.1%,-7.1%,nt
COc1cc(N2CCC(N3CCN(C)CC3)CC2)ccc1Nc1ncc(Cl)c(Nc2ccccc2S(=O)(=O)C(C)C)n1,2.24µM*,?,9.9%,3.06*
Fc1ccccc1CN1CCOC[C@H]1c1ncc(-c2cccc(Cl)c2)[nH]1,i,-3.8%[87.6 µM],-17.6%[87.6 µM],nt
COc1ccccc1Nc1ccnc(N2CCN(C(=O)c3ccccc3)CC2)n1,4.7%,-10.2%,-20.9%,nt
COc1ccc(Nc2ncc3c(n2)CCN(Cc2cccc(F)c2F)C3)c(OC)c1,nt,-12.4%,-5.7%,nt
CC(=O)Nc1ccc(C(=O)N2CCCC(c3nc(C)ncc3-c3cccc(C)c3)C2)cc1 (stereo unspecified),2.7%,-12.6%,?,nt
COc1ccc(N2CC(C)(NC(C)=O)C2)cc1,nt,nt,nt,3.52*
COc1ccc(N2CCN(C3CCCN(CC=C(C)C)C3)CC2)cc1 (stereo unspecified),?,-0.8%,-18.5%,nt
COc1ccc(Cn2c(=O)c(C(=O)NCc3ccc(F)cc3)nc3cccnc32)cc1,0.0%,0.4%,11.4%,nt
COc1cc(N2CCN(C)CC2)ccc1Nc1nccc(-c2cn(C)c3cnccc23)n1,3.55µM*,-12.5%,nt,2.43*
COCCNC(=O)[C@@H](C)C1CC[C@@]2(C)Cc3sc(CSc4ccccc4)nc3[C@@H](C)[C@@H]2[C@H]1O (stereo partly specified),2.1%,-0.9%,-15.4%,nt
CC(=O)Nc1ccc(-c2c(C3CC3)nn(-c3cccc(C)c3)c2OC(C)=O)cc1,?,?,-14.4%,9.68*
O=c1cc(-c2ccccc2)oc2cc(O)c(O)c(O)c12,i,-26.6%,28.2%,nt
O=C(O)[C@H]1O[C@H](Oc2cc3oc(-c4ccccc4)cc(=O)c3c(O)c2O)[C@H](O)[C@@H](O)[C@H]1O,3.43µM*,?,15.0%,3.06*
CN(C)c1ccc2c(c1)CN(C(=O)c1cnccn1)CCO2,?,-13.7%,-14.7%,0.863*
Cn1cc(-c2cnn3c(N)c(Br)c(C4CCCNC4)nc23)cn1 (stereo unspecified),i,-30.2%,nt,nt
COc1ccc(Nc2ncc(C(=O)N3CCN(c4cccc(Cl)c4)CC3)c3ccccc23)cc1,nt,12.3%,-6.5%,nt
Cc1cnc(CC2CCN(C(=O)COc3ccc(F)cc3)CC2)n1Cc1ccccc1,i,1.3%,24.2%,nt
C=CC(=O)Nc1cccc(Nc2nc(Nc3ccc(N4CCN(C(C)=O)CC4)cc3OC)ncc2C(F)(F)F)c1,3.16µM*,?,nt,2.17*
CNC(=O)c1cccc(-c2cnc(Nc3ccc(N4CCOCC4)cc3)c3c2CCO3)c1,?,-22.8%[87.6 µM],96.1%[87.6 µM],6.27*
O=C(Nc1cccc(Cl)c1)c1cnc[nH]1,nt,-11.0%,48.1%,nt
CCCNC(=O)[C@@H]1Cc2cn(Cc3c(C)noc3C)c3cccc(c23)[C@H](CC(C)C)N1,-7.0%[88.5 µM],-16.9%[87.6 µM],?,nt
CC(=O)NC1(C)CCN(Cc2ccccc2-c2ccc3ccccc3c2)C1 (stereo unspecified),2.7%[88.5 µM],-28.4%[87.6 µM],?,nt
CC1(O)CCCN(Cc2cc3cc4c(cc3nc2-c2ccc(Cl)cc2)OCO4)C1 (stereo unspecified),0.8%,?,?,nt
CS(=O)(=O)c1oc(-c2ccc(F)cc2)nc1S(=O)(=O)c1ccc(Cl)cc1,nt,-6.2%,8.8%,nt
SMILES,GPT2 inh,SNCA viab count,SNCA expr inh,GPT2 conf
COc1ccc(N2CCN(C3CCCN(Cc4cc(=O)[nH]c(=O)[nH]4)C3)CC2)cc1 (stereo unspecified),?,-0.6%,5.7%,6.85*
CCN(CC)C(=O)[C@@H](C)C1CC[C@@]2(C)Cc3sc(Nc4c(Cl)cccc4Cl)nc3[C@@H](C)[C@@H]2[C@H]1O (stereo partly specified),?,-0.2%,?,nt
CCC(CC)C(=O)NC[C@@H]1C=C(C)[C@H](Cc2nc3ccccc3n2C)C[C@H]1C(C)C,i,?,?,nt
COc1ccccc1Nc1ccnc(N2CCC(NC(=O)C(C)C)CC2)n1,i,?,6.8%,nt
Clc1ccc(Cn2ccnc2-c2cc3n(n2)CCCNC3)cc1Cl,4.7%,-28.0%,?,nt
CNS(=O)(=O)c1ccccc1Nc1nc(Nc2ccc(N3CCN(C)CC3)cc2OC)ncc1Br,?,?,nt,2.73*
COc1cc(N2CCC(N(C)C)CC2)ccc1Nc1ncc(Cl)c(Nc2ccccc2P(C)(C)=O)n1,1.93µM*,?,8.55µM*,2.17*
COc1ccc(NC2CCCN(C(=O)C(=O)CC(C)C)C2)cc1OC (stereo unspecified),22.4µM*,-8.4%,10.4%,3.43*
COc1ncccc1CNC[C@H]1Cn2cc(-c3ccc4c(c3)OCCCO4)nc2CO1,i,0.3%[87.6 µM],95.3%[87.6 µM],nt
O=C(NC1CCCC1)c1nc2cccnc2n(Cc2ccccc2)c1=O,i,-1.4%,16.5%,nt
CNC(=O)c1cccc(-c2cnc(Nc3ccccc3)c3c2CCO3)c1,4.7%[88.5 µM],-16.8%[87.6 µM],172.1%[87.6 µM],nt
